The record followed here is PubChem BioAssay.

Calls of active or inactive are those of the source.

The test system of assay [1] is Plasmodium falciparum Sir2 (PF13_0152, Sir2A). The assay can be described thus: Plasmodium falciparum Sir2A binding compounds – biochemical, small-molecule microarray, 635 nm fluorescence, primary screen (AID 1098).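 Further: score merges spot fluorescence intensity with its signal-to-noise ratio.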 The note with it: fluorescence 635 nm, higher = more signal.
Assay [2] can be described thus: probe aDKK1 binding to arrayed compounds – biochemical, biotinylated probe, 635/667 nm fluorescence, primary screen (AID 1099).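 Further: score merges 667nm spot fluorescence with signal to noise across triplicate slides; reference of the scale not given here.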 The note with it: small-molecule microarray, higher = more signal.
Assay [3] can be described thus: probe aCHRDL2 binding to arrayed compounds – biochemical, biotinylated probe, 635/667 nm fluorescence, primary screen (AID 1100). The note with it: small-molecule microarray, higher = more signal.
Assay [4] in a line: change in splice reporter luminescence, either direction, cell-based, HEK293, spliceosome inhibition project, primary screen (AID 1101).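 Further: HEK293 cells carrying a splicing-competent luciferase reporter gene; test concentration not given here.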 The note with it: HEK293 splicing luciferase reporter, 24 h, higher = more signal, called active from +8 up or from −8 down. Background: In a reporter assay the amount or activity of a reporter protein is the signal.
The target of assay [5] is Fibroblast growth factor 10 (Homo sapiens) (UniProt O15520). The experiment in a line: compounds binding fibroblast growth factor 10 – biochemical, small-molecule microarray, 635 nm fluorescence, primary screen (AID 1102). The note with it: FGF10 binding, fluorescence 635 nm, higher = more signal.
In assay [6] the test system is glycogen synthase kinase-3 (GSK3A per assay name; protocol says GSK3B). The assay can be described thus: compounds binding glycogen synthase kinase-3 – biochemical, small-molecule microarray, 635 nm fluorescence, GSK3A, primary screen (AID 1103). Further: the record names both GSK3A and GSK3B. The note with it: fluorescence 635 nm, higher = more signal.
The target of assay [7] is Epidermal growth factor receptor (Homo sapiens) (UniProt P00533). The experiment in a line: compounds binding epidermal growth factor receptor – biochemical, small-molecule microarray, 635 nm fluorescence, primary screen (AID 1104).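 Further: score merges 667 nm emission intensity with spot signal to noise over triplicate slides.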 The following applies: EGFR binding, higher = more signal.
In assay [8] the target is Follistatin-related protein 3 (Homo sapiens) (UniProt O95633). The experiment in a line: compounds binding follistatin-related protein 3 – biochemical, small-molecule microarray, 635 nm fluorescence, primary screen (AID 1105).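 Further: score merges emission near 667 nm and signal to noise per printed spot across three slides.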 The following applies: FSTL3 binding, higher = more signal.
Assay [9] concerns the target Dickkopf-related protein 1 (Homo sapiens) (UniProt O94907). The experiment in a line: small molecules binding DKK1 protein – biochemical, small-molecule microarray, 635 nm fluorescence scan, primary screen (AID 1106).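 Further: score merges emission near 667 nm with signal to noise over three replicate slides.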 The following applies: higher = more signal.
Assay [10] deals with Inhibin beta A chain (activin A). The experiment in a line: small molecules binding activin A – biochemical, small-molecule microarray, 635 nm fluorescence scan, primary screen (AID 1107).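 Further: mouse activin A protein probed at 4.33 µg/mL on printed slides; score merges bound-protein fluorescence near 667 nm with spot signal-to-noise.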 The note with it: INHBA, higher = more signal.

Epidermal growth factor receptor (Homo sapiens), sequence (P00533 whole entry, looked up): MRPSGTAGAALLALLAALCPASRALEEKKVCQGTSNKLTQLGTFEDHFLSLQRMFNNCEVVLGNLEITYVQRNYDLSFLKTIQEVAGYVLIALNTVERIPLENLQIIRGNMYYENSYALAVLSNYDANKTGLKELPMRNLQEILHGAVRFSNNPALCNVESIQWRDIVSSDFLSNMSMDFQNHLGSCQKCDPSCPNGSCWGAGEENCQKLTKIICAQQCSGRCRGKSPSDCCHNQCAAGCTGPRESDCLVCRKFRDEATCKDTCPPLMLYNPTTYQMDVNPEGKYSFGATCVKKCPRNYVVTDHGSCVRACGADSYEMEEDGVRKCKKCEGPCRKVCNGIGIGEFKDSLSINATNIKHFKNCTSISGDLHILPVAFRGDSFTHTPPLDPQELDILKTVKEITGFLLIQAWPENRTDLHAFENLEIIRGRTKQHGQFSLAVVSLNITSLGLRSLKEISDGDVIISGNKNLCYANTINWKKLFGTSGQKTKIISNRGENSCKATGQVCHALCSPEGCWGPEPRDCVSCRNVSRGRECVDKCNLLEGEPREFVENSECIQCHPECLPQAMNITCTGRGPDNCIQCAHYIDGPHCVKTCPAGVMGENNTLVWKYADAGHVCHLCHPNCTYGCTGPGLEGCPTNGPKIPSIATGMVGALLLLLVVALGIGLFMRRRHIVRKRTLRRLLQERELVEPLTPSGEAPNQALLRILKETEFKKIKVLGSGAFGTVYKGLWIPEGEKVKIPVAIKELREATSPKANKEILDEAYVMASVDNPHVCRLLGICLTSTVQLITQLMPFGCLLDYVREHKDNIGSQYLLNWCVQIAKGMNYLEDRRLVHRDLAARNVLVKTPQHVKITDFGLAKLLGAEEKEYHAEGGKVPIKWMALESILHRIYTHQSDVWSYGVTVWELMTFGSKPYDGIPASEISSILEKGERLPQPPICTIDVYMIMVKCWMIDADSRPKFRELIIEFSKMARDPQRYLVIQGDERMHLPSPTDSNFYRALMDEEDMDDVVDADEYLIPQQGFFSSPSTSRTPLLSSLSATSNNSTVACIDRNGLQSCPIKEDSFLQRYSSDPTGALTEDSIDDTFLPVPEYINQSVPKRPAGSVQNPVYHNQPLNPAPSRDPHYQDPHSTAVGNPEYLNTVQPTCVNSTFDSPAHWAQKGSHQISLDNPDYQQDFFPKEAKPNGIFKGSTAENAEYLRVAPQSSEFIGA
Follistatin-related protein 3 (Homo sapiens), sequence (O95633 whole entry, looked up): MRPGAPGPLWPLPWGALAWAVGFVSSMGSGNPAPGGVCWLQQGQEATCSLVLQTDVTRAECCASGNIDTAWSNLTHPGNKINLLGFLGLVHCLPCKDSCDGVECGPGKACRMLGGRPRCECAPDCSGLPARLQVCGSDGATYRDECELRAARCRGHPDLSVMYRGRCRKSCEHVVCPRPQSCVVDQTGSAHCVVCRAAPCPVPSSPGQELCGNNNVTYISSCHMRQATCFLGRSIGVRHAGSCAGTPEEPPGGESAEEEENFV
Fibroblast growth factor 10 (Homo sapiens), sequence (O15520 whole entry, looked up): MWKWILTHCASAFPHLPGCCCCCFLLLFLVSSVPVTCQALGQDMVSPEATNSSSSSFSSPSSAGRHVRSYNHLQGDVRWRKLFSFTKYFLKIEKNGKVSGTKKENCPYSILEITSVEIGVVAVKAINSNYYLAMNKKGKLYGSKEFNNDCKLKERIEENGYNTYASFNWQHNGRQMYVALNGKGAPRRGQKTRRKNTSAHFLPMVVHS
Dickkopf-related protein 1 (Homo sapiens), sequence (O94907 whole entry, looked up): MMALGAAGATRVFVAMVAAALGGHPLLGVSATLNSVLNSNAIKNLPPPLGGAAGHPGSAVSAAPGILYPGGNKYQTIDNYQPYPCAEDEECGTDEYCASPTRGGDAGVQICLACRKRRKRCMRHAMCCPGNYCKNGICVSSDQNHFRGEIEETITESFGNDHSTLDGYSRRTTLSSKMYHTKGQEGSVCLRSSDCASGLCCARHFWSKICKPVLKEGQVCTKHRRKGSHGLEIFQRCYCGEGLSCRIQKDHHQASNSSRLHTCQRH

In the case of `C=CC[C@]1(C(=O)NCCCOC)N=C(c2ccc(OCCCO)cc2)O[C@H]1c1ccccc1`, the composite z-score was 1.08 in assay [1]; 0.107 in assay [2]; 1.05 in assay [3]; -0.418 in assay [5]; 0.94 in [6]; -1.69 in assay [7]. The composite z-score in assay [8] is -0.0778; in [9], -1.13; in [10], -0.112. In assay [4], the z-score was -0.318 (inactive).
As to `O=C1O[C@H](c2ccccc2)[C@H](c2ccccc2)N2[C@H]1[C@@H](C(=O)N1CCN(c3ncccn3)CC1)[C@]1(C(=O)Nc3ccccc31)[C@H]2c1ccc(O)cc1`, the composite z-score in assay [1] was 0.612; in [2], 0.571; in assay [3] it was 0.544; in assay [5] it was 0.506; in [6], 0.799; in assay [7] it was -0.149. Also, the composite z-score in assay [8] is -0.0987; in assay [9], 0.165; in assay [10] it was 0.0112. The z-score in assay [4] is -0.117 (inactive).
For the compound `COc1ccccc1CN1C(=O)c2ccccc2[C@](Cc2ccccc2I)(C(=O)NCCCN(C)C)[C@@H]1c1ccc(CO)cc1`, the composite z-score in assay [1] is 1.2; in assay [2], -0.556; in assay [3], -0.376; in assay [5], -0.0448; in assay [6], 1.22; in assay [7], 0.221. For the same compound, the composite z-score in assay [8] worked out at 0.158; in assay [9], 0.0393; in [10] it was 0.545. In assay [4], the z-score is -1.79 (inactive).
Turning to `CCN(CC)c1ccc(N2CC=CC34O[C@@H]5C=CCOC(=O)[C@@H]5[C@H]3C(=O)N(CCCO)[C@@H]4C2=O)cc1` (stereo not given in full), the composite z-score in assay [1] was 0.481; in assay [2], -0.464; in [3], 0.0573; in [5], -0.946; in [6], -1.11; in assay [7], -0.853. Also, the figures for the composite z-score in [8], in [9] and in [10] were -0.69, -0.901 and 1.65, respectively. The z-score in [4] is -1.6 (inactive).
For `COCC(=C=CC[C@@H](O)c1cccc(OCCO)c1)C[C@@H](O)COCc1ccccc1`, the composite z-score is 0.264 in assay [1]; 0.613 in assay [2]; 0.67 in assay [3]; 1.4 in [5]; 1.19 in assay [6]; -0.623 in assay [7]. Further, the composite z-score in [8] is 0.416; in assay [9], -0.267; in assay [10], 0.717. Moreover, the z-score in [4] is -0.51 (inactive).
Turning to `CC(C)C[C@@H]1NC(=O)[C@@H]2C[C@H](C(=O)NCCCC[N+](C)(C)C)[C@H](c3ccc(O)cc3)N2C1=O`, the composite z-score in assay [1] is 1.39; in assay [2] it was -0.0913; in assay [3] it was -0.587; in assay [5] it was 1.3; in [6] it was 0.896; in assay [7], 0.81. Besides, the figures for the composite z-score in assay [8], in assay [9] and in assay [10] were 1.56, 1.79 and -0.531, respectively. In addition, the z-score in assay [4] is 0.438 (inactive).
On to `NCCCC[C@@H]1NC(=O)[C@H]2C[C@@H](C(=O)O)[C@@H](c3cccc(OCCO)c3)N2C1=O`, for which the composite z-score worked out at 1.61 in [1]; 1.21 in assay [2]; 0.752 in assay [3]; 1.51 in [5]; 1.35 in assay [6]; 1.53 in assay [7]. For the same compound, the composite z-score in [8] was determined as 1.53; in assay [9] it was 1.62; in [10] it was 1.03. In assay [4], the z-score is -0.615 (inactive).
Regarding `CN1C(=O)[C@]2(CCC(=O)OC(C)(C)C)N=C(c3ccc(OCCCO)cc3)O[C@@H]2c2ccccc21`, the composite z-score was 1.14 in assay [1]; -0.0732 in assay [2]; 0.651 in assay [3]; 1.38 in [5]; 1.29 in assay [6]; -0.0099 in assay [7]. Also, the composite z-score in assay [8] is 0.659; in assay [9] it was 0.297; in assay [10], 0.643. For the same compound, the z-score in [4] was -0.432 (inactive).
Consider `C[C@H]1C2[C@H](Cc3ccccc3)NC(=O)[C@]23C(=O)NCC(=O)N2CCC[C@H]2C(=O)NC/C=C\C/C=C/C3[C@@H]2O[C@]12C` (stereo not given in full), for which the composite z-score in assay [1] is 1; in assay [2], -0.22; in assay [3] it was -0.6; in assay [5] it was 0.269; in assay [6] it was -0.0567; in [7] it was 0.136. The figures for the composite z-score in [8], in assay [9] and in assay [10] were 0.201, 0.376 and 1.43, respectively. Further, the z-score in assay [4] is 0.0829 (inactive).
Regarding `[N-]=[N+]=NCc1ccccc1C[C@]1(C(=O)O)COC(c2ccc(OCCCO)cc2)=N1`, the composite z-score in [1] is 0.991; in assay [2], 0.261; in assay [3], 1.12; in [5], -0.472; in [6], -1.19; in assay [7], -0.756. The composite z-score in assay [8] was -0.757; in [9], -1.27; in assay [10], 0.616. Further, the z-score in assay [4] is 0.544 (inactive).
For the compound `COc1ccc([Si](C)(C)[C@H]2[C@H](CCO)O[C@@]3(C(=O)N(Cc4ccc(N5CCOC5=O)cc4)c4ccccc43)[C@@H]2C)cc1`, the composite z-score in [1] was 0.901; in assay [2], -0.0663; in assay [3], 0.171; in [5] it was -0.0921; in assay [6] it was -0.155; in assay [7], -0.197. Further, the composite z-score was -0.0181 in assay [8], -0.524 in [9] and 0.416 in assay [10]. Also, the z-score in assay [4] is -1.15 (inactive).
